Shiga toxin inh: Shiga toxin inhibition. Vero cells, Shiga toxin protein synthesis inhibition reporter. inhibition, % at 38.7 µM. 290,000 tested, 9.2% active; in the data active = inhibition mostly above about 28%, no sharp cut-off; inactive = mostly below about 43%
HCMV antiviral: human cytomegalovirus inhibition | 410,000 tested, 4.5% active | AID 1259415 | activity change, negative = inhibition, % at 57.5 µM | HFF cells, HCMV-luciferase reporter, 72 h; active compounds read low; in the data active = activity change below about -60%; inconclusive = no clear call, values can overlap the other calls; inactive = above about -39%
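Human foreskin fibroblasts infected with luciferase-reporter HCMV at MOI 1 PFU/cell, compounds at two doses. Luciferase measured 72 h post infection; normalized to buffer-only basal and Salinomycin (10uM) controls.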
HCV inhibitor: HCV inhibition. Huh7.5.1 HCVcc-Cre infection, luciferase reporter, 44 h. Potency, µM (doses to about 41.8 µM), hits mostly inhibitors. 340,000 tested, 3.4% active
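A cell-based infection assay in which seeded cells (1,000 per well) receive test compound after 4 h, are inoculated with HCVcc-Cre at approximately 0.5 moi, and are incubated 44 h before luminescence detection.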
Pf growth 48h: P. falciparum growth inhibition at 48 hours (one generation) | Potency, µM (titrated, usually from 28.7 µM), usual class: inhibitors | 310,000 tested, 5.9% active | P. falciparum luciferase growth in erythrocytes, 48 h
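Here the parasites carry a stable luciferase gene and grow inside erythrocytes in Albumax-based RPMI medium with compound for one erythrocytic cycle. Activity is scored as loss of luminescent signal.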
Pf growth 96h: P. falciparum growth inhibition at 96 hour, primary screen for plastid delayed-death inhibitors; 320,000 tested, 6.9% active; AID 504834; P. falciparum luciferase reporter growth, 96 h; Potency, µM (series often up to 28.7 µM), hits mostly inhibitors
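Two-generation exposure (96 h) targets delayed-death phenotype. Reporter parasites carrying integrated firefly luciferase, in red cells at 2% hematocrit and 0.05% parasitemia final, kept at 37 C, 5% CO2; luminescence loss indicates inhibition.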
Cycloheximide cs: affects cycloheximide protein synthesis inhibition readout, counter-screen | 300,000 tested, 12% active | AID 2314 | cell reporter, cycloheximide protein synthesis inhibition counterscreen | max response, %; in the data active = max response mostly above about 13%, no sharp cut-off; inactive = mostly below about 14%; note: read at 38.3 µM for the half of the compounds with a filed dose
A number is an active result; 0 = inactive; ? = inconclusive; - = no result given; [ ] = dose if it differs, or a comment. This is a sample that favours compounds with a hit; in the whole collection about 21% have one here. Unless noted, calls come from the whole dose curve; as a rule, active = well fitted inhibition curve with a large enough effect; inconclusive = small, poorly fitted or top-dose-only effect, or another doubt; inactive = no such curve, though single readings can be large or run the other way.

SMILES	Shiga toxin inh	HCMV antiviral	HCV inhibitor	Pf growth 48h	Pf growth 96h	Cycloheximide cs
Cc1ccc(NC(=S)NCCC(c2ccccc2)c2ccccc2)c(C)c1	0	-62.2	11.2µM	?	?	0
CCOc1ccc(NC(=O)c2ccccc2O)cc1	0	0	0	0	?	12
COc1ccc(CNC(=O)c2[nH]c(C(F)(F)F)nc2-c2ccccc2)cc1OC	-	0	-	-	-	-
COc1nc(C)ccc1-c1noc(-c2cccs2)n1	140	0	?	0	0	58
CN(C)/C=C(\C#N)C(=O)Nc1ccc(F)c(Cl)c1	52.2	0	0	0	0	24.0
CCOC(=O)C1=C(CSc2nc3c(cc2C#N)CN(C)CC3)OC(N)=C(C#N)C1c1ccc(F)cc1 (stereo not drawn)	0	0	10µM	-	?	0
Nc1nc(N)c2cc(Sc3cccc(C(F)(F)F)c3)ccc2n1	-	-69.9	-	-	-	-
CCCn1nc2cc(C(=O)NC3CCc4ccccc43)ccc2c1OCC (stereo not drawn)	0	0	?	12µM	?	0
Cc1ccc(Cn2nc3c(cc2=O)CCc2ccccc2-3)cc1	0	0	14µM	0	0	0
CN(C)CCCN(C(=O)c1cccs1)c1nc(-c2ccccc2)cs1	0	0	?	?	?	0
COCc1nc2ccccc2n1CCOc1cccc(C)c1	-	0	-	-	-	-
O=C1C2C3C=CC(C3)C2C(=O)N1c1cccc(N2C(=O)C3C4C=CC(C4)C3C2=O)n1 (stereo not drawn)	0	0	0	0	0	0
O=C(Nc1nnc(-c2ccccc2Cl)o1)c1cccnc1	58.2	0	0	0	0	18.9
COc1ccc(/C=N/Nc2cc(C)nc(NS(=O)(=O)c3ccc(C)cc3)n2)cc1	0	-62	0	0	0	0
COc1ccccc1N(C)S(=O)(=O)c1ccc(C(=O)NCCc2ccc(F)cc2)cc1	0	0	?	?	?	0
CC(C)C[C@H](NC(=O)N1c2ccccc2NC(=O)[C@@H]1C(C)C)C(=O)N1CCC[C@@H]1C(=O)O	0	0	0	0	0	0
Cc1[nH]c2ccccc2c1C(=O)CSC(=S)N1CCOCC1	84	0	0	0	0	17
O=C(c1ccc(Br)cc1)N(C1=NCCCCS1)c1ccccc1	0	-62.8	0	0	0	0
CC(=O)OC(C)(C)/C=C/C(=O)C(C)(O)C1[C@H](O)C[C@@]2(C)C3CC=C4C(CC[C@@H](O)C4(C)C)[C@]3(CO)C(=O)C[C@]12C (stereo partly drawn)	0	-101	?	10µM	1.7µM	0
O=C(c1ccc(-n2cnnn2)cc1)N(C1CCCCC1)C1CCCCC1	0	0	0	?	0	0
COc1cc(C(=O)Oc2ccccc2OC(=O)c2cc(OC)c(OC)c(OC)c2)cc(OC)c1OC	-	0	0	-	-	-
CCC(=NCc1cc(OC)cc(OC)c1)c1c(O)n(C2CCCCC2)c(=O)[nH]c1=O	0	0	?	?	0.828µM	0
O=C(CN1Cc2ccccc2C1=O)Nc1ccc2c(c1)OCCO2	85.4	0	0	0	0	83.0
O=C(COC(=O)/C=C/c1ccccc1[N+](=O)[O-])Nc1ccc(S(=O)(=O)N2CCOCC2)cc1	-	0	0	-	-	-
CCOC(=O)CC(=O)CSc1ccc2nnc(-c3ccccc3)n2n1	0	0	0	3.7µM	?	0
SMILES	Shiga toxin inh	HCMV antiviral	HCV inhibitor	Pf growth 48h	Pf growth 96h	Cycloheximide cs
O=C(O)c1ccccc1-c1ncc(-c2ccccc2)o1	-	0	0	-	-	-
COc1ccc(N(CC(=O)Nc2c(C)n(C)n(-c3ccccc3)c2=O)S(=O)(=O)c2ccccc2)cc1OC	0	0	?	0	0	0
CC(C)Oc1nc(-c2ccccc2O)nc2ccccc12	0	0	12.6µM	0	0[5.75 µM]	0
COc1cccc(N=Nc2ccc(O)c3ncccc23)c1	89	-100	6.3µM	?	?	13
O=C(CCn1c(=O)c2ccccc2n(CC(=O)Nc2cccc(F)c2)c1=O)NCCc1ccccc1	-	0	-	-	-	-
C(=N\NCc1ccccc1)/c1ccc2nccnc2c1	64	0	0	0	0	37
Cc1cccc(-n2c(=S)[nH]c3c(oc4ccccc43)c2=O)c1	0	0	?	0	0	8.7
Cc1ccccc1Cn1cc(CCC(=O)NCc2cccc(Br)c2)c2ccccc21	-	0	-	-	-	-
COc1ccc(CCN2CC(C(=O)NCCc3ccccc3C(F)(F)F)CCC2=O)cc1 (stereo not drawn)	70	0	0	0	0	66
CCOC(=O)C(=Cc1ccc(-n2ccnc2)cc1)C(=O)OCC	0	-86	?	13µM	?	0
CC(=O)N1CCc2cc(S(=O)(=O)NC(CC(C)C)C(=O)N3CCc4ccccc4C3)ccc21 (stereo not drawn)	0	0	0	?	0	0
Cc1ccc(N2Cc3ccccc3C2=O)cc1	0	0	0	0	0	25
Cn1c(SCc2ccccc2)nnc1-c1ccco1	82.4	0	0	0	0	40.8
CC(C)Oc1ccc(Cn2c(=O)sc3ccccc32)cc1	0	0	0	0	0	0
CCOC(=O)[C@]12Cc3ccccc3[C@H]1N(Cc1ccccc1)C(=O)c1ccccc12	-	0	0	-	-	-
Cc1ccccc1NC(=O)c1cccc(N2C(=O)C3C4CCC(C4)C3C2=O)c1 (stereo not drawn)	0	0	0	0	-	0
O=C(Cc1cccs1)Nc1ccccc1C(=O)O	0	0	0	0	0	20.9
O=C(Nc1ccc(NC(=O)c2ccco2)nc1)c1cccnc1	54	0	0	0	0	0
CCc1ccc(N(C(=O)c2csnn2)C(C(=O)NC(C)(C)C)c2cccnc2)cc1 (stereo not drawn)	0	0	0	?	?	0
CCOc1ccc2nc(NC(=S)N(C)C)sc2c1	104.2	0	?	-	?	56.0
COC(=O)C1CCC(=O)N1C(c1ccc(OC)cc1)c1cc(OC)c(OC)c(OC)c1 (stereo not drawn)	-	-80.7	?	-	-	-
CN(C)c1ccnc(Nc2ccc(O)cc2)c1C#N	0	0	0	?	10.4µM	0
Cc1cccc(Nc2nc(N)nc(CN3CCN(c4ccc(F)cc4)CC3)n2)c1	0	0	0	?	10.4µM	0
COc1cc(/C=N/Nc2cc(C)nc(NS(=O)(=O)c3ccccc3)n2)ccc1O	0	0	0	0	0	0
Cc1ccccc1NC(NC(=O)OCCn1c([N+](=O)[O-])cnc1C)C(Cl)(Cl)Cl (stereo not drawn)	0	0	0	?	0	0
SMILES	Shiga toxin inh	HCMV antiviral	HCV inhibitor	Pf growth 48h	Pf growth 96h	Cycloheximide cs
Cc1cc(F)ccc1S(=O)(=O)NCC(c1ccco1)S(=O)(=O)c1cccs1 (stereo not drawn)	-	0	-	-	-	-
CCOc1ccc(S(=O)(=O)n2ccc(C)n2)c2ccccc12	0	0	0	10µM	?	0
CCOc1ccc(C(=O)NCc2ccccn2)cc1	0	0	0	-	0	0
COc1ccc(C(=O)Nc2ccnn2C2CCN(C(C)CSC)CC2)cc1 (stereo not drawn)	0	0	0	0	2.9µM	0
CCCCOC(=O)c1ccc(NC(=S)NC(=O)c2ccco2)cc1	0	0	0	?	12µM	0
Cc1ccc(Nc2nc(N)nc(CN3CCN(C)CC3)n2)cc1	0	0	0	0	-	32.2
C/C(=N\O)c1ccc2[nH]ccc2c1	0	0	0	0	0	15

Compound activity from PubChem BioAssay.
